Screens (PubChem BioAssay)
Rows were chosen to be rich in hits. Some 4.8% of all compounds tested hit in one or more screens of this group.
tim10-1 inh = growth inhibitors of tim10-1 mutant yeast, primary screen, luminescence, uHTS; S. cerevisiae tim10-1 ts strain growth, BacTiter-Glo, 24 h; inhibition, % at 20 µM; 330,000 compounds, 2.2% hits; AID 463190, 2010;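 active means inhibition of at least 40%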;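 further: mutant grown at 25 °C; 0% = DMSO wells with yeast and 100% = wells holding no yeast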
PfHsp90 set2 = growth inhibition of PfHsp90-expressing yeast, primary screen, antimalarial PfHsp90 inhibitor project, S. cerevisiae, BacTiter-Glo luminescence, single point, set 2 | 310,000 compounds, 0.32% hits | BacTiter-Glo ATP, 48 h; yeast lacking PDR1 and PDR3 efflux regulators | AID 504621, 2011 | inhibition, % at 9.4 µM;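 active means every replicate shows inhibition above about 80%, whatever the replicate mean, limit read from the data; inconclusive means mean inhibition reaches the set limit but some replicate falls short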;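 further: 0% = DMSO neutral controls and 100% = 20 µM radicicol positive controls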
NALP1 yeast inh = NALP1 inflammasome inhibitors in reconstituted yeast, colorimetric, S. cerevisiae, triplicate retest; S. cerevisiae NALP1/ASC/caspase-1 growth, X-gal OD620, 72 h; inhibition, % at 10 µM; 280,000 compounds, 0.61% hits; AID 2071, 2009; in the data active means inhibition mostly above about 24%, no sharp cut-off; inactive means mostly below about 32%
TIM10 inh = growth inhibitors of isogenic TIM10 control yeast, primary screen, counter-screen for tim10-1 yeast inhibitor project, luminescence, uHTS; S. cerevisiae TIM10 strain growth, BacTiter-Glo luminescence, 24 h; inhibition, % at 10 µM; 330,000 compounds, 1.4% hits;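 active means inhibition of 40% or more at the single tested concentration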;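 further: wild-type TIM10 isogenic control strain grown at permissive 25 °C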
tim23-1 inh = growth inhibitors of tim23-1 mutant yeast, primary screen, luminescence, uHTS | S. cerevisiae tim23-1 growth, BacTiter-Glo luminescence, 24 h | inhibition, % at 20 µM | 330,000 compounds, 1.3% hits | AID 463212, 2010;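 active means growth inhibition of the mutant yeast at or above 50%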;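 further: temperature-sensitive mutant grown at 25 °C; plate controls were DMSO-treated mutant yeast for no effect and medium wells lacking yeast for full effect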
SKKanGAS inh = S. pyogenes SKKanGAS growth inhibitors in kanamycin, primary screen, streptokinase expression inhibitor project, SKKanGAS strain, BacTiter-Glo luminescence; inhibition, % at 7.5 µM; AID 1662, 2009; 300,000 compounds, 1.3% hits; 6 h;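 active means mean replicate score, as percent of positive control median, at least 50; inconclusive means mean below 50 but one replicate at or above 50; inactive means mean and every replicate below 50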;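 further: strain carries kanamycin resistance gene driven by streptokinase promoter and grows in 40 µg/ml kanamycin; loss of luminescence reflects streptokinase promoter inhibition or plain growth inhibition; 0% = median of DMSO wells and 100% = positive control at its reference dose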
tim23-1 conf = tim23-1 mutant yeast growth inhibitors, confirmation, luminescence, single concentration; shares compounds with tim23-1 inh; AID 463218, 2010; 4,400 compounds, 83% hits; inhibition, % at 20 µM; S. cerevisiae tim23-1 growth, BacTiter-Glo luminescence, 24 h;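 active means inhibition above about 39% in either of two replicate wells at 20 µM, limit read from the data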;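 further: temperature-sensitive tim23-1 mutant grown at 25 °C; 0% = DMSO wells with yeast and 100% = medium wells without yeast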
Starred values were filed as active, the others as inactive; ? = inconclusive; nt = no result shown.

SMILES	tim10-1 inh	PfHsp90 set2	NALP1 yeast inh	TIM10 inh	tim23-1 inh	SKKanGAS inh	tim23-1 conf
CN(C)/C=C1\SC(=S)N(c2ccc(F)cc2)C1=O	8	13	nt	6	5	-3	nt
CCc1ccc2nc(SCC(=O)Nc3nnc(C)s3)c(C)cc2c1	8	7	0	-13	58*	-6	13
O=C(NC1CCCCCCC1)C1=COCCO1	-7	-12	23	-3	15	0	nt
N=C(N)c1ccc(Cl)cc1	-6	8	-1	16	4	3	nt
COc1cc2nc(C3CCC3)nc(N3CCN(c4ccccc4OC)CC3)c2cc1OC	30	37	40	39	53*	?	44*
CO[C@H]1/C=C/O[C@@]2(C)Oc3c(C)c(O)c4c(O)c(c(C=NN5CCN(C)CC5)c(O)c4c3C2=O)NC(=O)/C(C)=C\C=C\[C@H](C)[C@H](O)[C@@H](C)[C@@H](O)[C@@H](C)[C@H](OC(C)=O)[C@@H]1C	14	-32	nt	2	12	nt	nt
O=C(COC(=O)c1ccc(O)cc1O)c1ccc(Cl)cc1	-14	-14	nt	-24	63*	17	43*
O=C(NCc1ccncc1)C1=NN(c2ccccc2)C(=O)CC1	11	2	-7	1	-1	-2	nt
Cc1ccc(N/N=C(\Cc2nc3ccccc3[nH]2)c2ccccc2)cc1	nt	-35	nt	nt	nt	nt	nt
O=C(CSc1nnc(CNC(=O)c2ccccc2F)o1)Nc1ccc2c(c1)OCO2	13	nt	-3	2	-9	4	nt
O=C(O)c1ccc(N/N=C/c2ccc(-c3ccc(Br)cc3)o2)cc1	-3	-27	20	-25	52*	?	47*
CC12CCC(C(=O)NCCCN3CCOCC3)(C(Br)C1=O)C2(C)C (stereo unspecified)	-8	0	6	-7	95*	-2	1
NNc1nc(-c2ccccc2Cl)nc2ccccc12	21	-31	7	12	21	0	nt
O=C(NC1CCCC1)c1ccc(CS(=O)Cc2ccccc2Cl)o1 (stereo unspecified)	-8	-4	23	9	-5	0	nt
CCC(=O)Nc1ccc2c(c1)C(=O)N(C)C2=O	4	15	13	0	6	-6	nt
Cc1cc(SCC(=O)N/N=C/c2ccc(O)cc2O)nc2ccccc12	18	-5	-13	28	51*	21	52*
CC(C)CCNc1nc(N)c([N+](=O)[O-])c(N2CCCCCC2)n1	21	-33	15	26	50*	30	32
CNC(=O)CN(c1cc(OCCOC)c(Cl)cc1Cl)S(=O)(=O)c1ccccc1	7	9	16	1	18	4	nt
Cc1[nH]c2c(Br)cccc2c1[C@H]1[C@@H](CC#N)C1(C)C	34	-14	36	33	51*	14	46*
CC1CCc2nc(NC(=O)Cc3cccs3)sc2C1 (stereo unspecified)	39	8	20	29	49	3	nt
Cc1cc(C)c(C#N)c(N2CCOCC2)n1	-12	9	-1	-1	2	-7	nt
O=C(Nc1nc(-c2ccc(Cl)s2)cs1)c1ccco1	21	16	4	29	62*	13	67*
CC1=C(C#N)c2nc(N)c(C#N)c(C)c2/C1=C\c1ccc(OCC(=O)O)c(Cl)c1	37	-18	17	18	54*	13	49*
COC(=O)Sc1nnc(-c2ccc(Br)cc2)o1	10	nt	36	22	60*	25	52*
CN(C)S(=O)(=O)c1cccc(C(=O)NC2CCSc3ccccc32)c1 (stereo unspecified)	7	16	11	6	2	-2	nt
SMILES	tim10-1 inh	PfHsp90 set2	NALP1 yeast inh	TIM10 inh	tim23-1 inh	SKKanGAS inh	tim23-1 conf
O=C(Nc1cccc(F)c1)C1CCN(C(=O)c2ccco2)CC1	4	-11	15	3	7	1	nt
Cc1cccc(NC(=O)C2(c3ccccc3)CC2(Cl)Cl)c1 (stereo unspecified)	39	-8	-8	23	26	6	nt
O=C(CN(C(=O)CCC(=O)Nc1nccs1)c1cccc(F)c1)NCC1CCCO1 (stereo unspecified)	-4	-32	-5	3	-10	2	nt
CCN(C(=S)NC(=O)c1ccccc1Br)C1CCCCC1	28	2	26	35	58*	-3	44*
COc1cc2c(c(OC)c1OC)C(c1ccccc1C)CC(=O)O2 (stereo unspecified)	3	5	nt	5	55*	nt	21
CCOc1ccc(N=c2scc(-c3ccccc3)n2CCO)cc1	24	5	7	13	22	0	nt
CCn1c(-c2ccccc2)csc1=Nc1ccc(O)cc1	40	-9	13	35	58*	13	39*
CCOc1ccc(N(C(=O)CNC(=O)c2ccco2)C(C(=O)NCC2CCCO2)c2ccccc2)cc1 (stereo unspecified)	2	14	18	-13	15	6	nt
CC(C)NC1=C(Cl)C(=O)c2ccccc2C1=O	36	-20	10	19	55*	1	45*
CC1CCCC(C)N1Cc1cn2ccccc2n1 (stereo unspecified)	-23	-11	-16	-10	-16	1	nt
N#Cc1ccccc1CSc1nnc(Cc2ccccc2)o1	29	14	11	24	25	10	nt
NC(=S)N/N=C/c1ccc(-c2cc(Cl)cc(Cl)c2)o1	29	-34	-2	8	-5	-3	nt
CCn1c(=O)c(C(=O)Nc2ccc(C)cc2)c(O)c2ccccc21	-14	7	-7	-9	7	-3	nt
CSC1=N/C(=C\c2ccc(C)cc2)C(=O)S1	29	17	7	9	61*	4	56*
Cc1nc2ccc(NS(=O)(=O)c3ccc(Br)cc3)cc2s1	10	18	nt	17	51*	nt	34
CC1Oc2cc3oc4c(O)c(O)ccc4c(=O)c3c(O)c2C1(C)C (stereo unspecified)	34	104*	nt	17	69*	53*	70*
CC(=O)c1c(O)c2ccccc2n(Cc2ccccc2)c1=O	28	-1	2	11	56*	1	36
Cc1c([N+](=O)[O-])cnc(Sc2ccccc2)c1[N+](=O)[O-]	27	-23	nt	-12	75*	-7	73*
CC(C)N(Cc1ccccc1)S(=O)(=O)N(C)C	-10	13	17	-3	76*	0	8
